A selection follows.
TNAP inh Pi: inhibitors of human tissue-nonspecific alkaline phosphatase; P05186; purified TNAP, pNPP, malachite green phosphate absorbance; inhibition, % at 20 µM; 21,000 tested, under 10 active
Target sequence (P05186 whole entry, looked up): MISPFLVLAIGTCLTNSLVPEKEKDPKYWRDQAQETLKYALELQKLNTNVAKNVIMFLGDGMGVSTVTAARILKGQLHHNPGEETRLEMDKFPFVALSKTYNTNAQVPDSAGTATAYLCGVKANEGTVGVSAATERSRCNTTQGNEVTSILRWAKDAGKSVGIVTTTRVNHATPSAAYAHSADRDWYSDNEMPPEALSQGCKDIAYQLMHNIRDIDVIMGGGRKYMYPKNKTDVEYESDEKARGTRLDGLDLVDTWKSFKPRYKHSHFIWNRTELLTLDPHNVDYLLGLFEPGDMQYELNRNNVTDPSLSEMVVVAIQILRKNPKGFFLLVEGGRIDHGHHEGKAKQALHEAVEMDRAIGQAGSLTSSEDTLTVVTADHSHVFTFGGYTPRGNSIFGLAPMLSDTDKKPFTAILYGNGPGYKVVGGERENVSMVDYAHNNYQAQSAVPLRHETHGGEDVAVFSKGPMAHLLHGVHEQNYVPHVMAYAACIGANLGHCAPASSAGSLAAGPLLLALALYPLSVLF
TNAP inh pNP: blocks human TNAP p-nitrophenol release; P05186; purified TNAP, pNPP hydrolysis, absorbance 405 nm; inhibition, % at 20 µM; 21,000 tested, under 10 active
Large screens that a line does not name were inactive.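 The calls were made as follows: active = inhibition above 50% at the 20 µM single-dose screen; inactive = the rest.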

Cn1c(O)c(C=Nc2ccc(Cc3ccncc3)cc2)c(=O)n(C)c1=O	none
O=C(Cn1nc(Cl)nc1Cl)c1cc2ccccc2oc1=O	none
CC(C)Oc1ccc(CNC2CCOC(C)(C)C2)cc1 (stereo not drawn)	none
O=C(Cn1nnc(-c2ccccc2F)n1)Nc1ccc(S(=O)(=O)NC2CCCC2)cc1	none
COc1ccc(-n2c(SCCC#N)nnc2-c2cc(Cl)ccc2OC)cc1Cl	none
Cc1cccc(C)c1OCC(O)CNS(=O)(=O)c1ccccc1C(=O)N1CCCCC1 (stereo not drawn)	none
CCOC(=O)COc1ccc(C(=O)NC2CCCCC2)cc1	none
Cc1nc(Nc2ncc3c(n2)CCCC3=O)nc2ccccc12	none
CCCc1n[nH]c2c1C(=O)C(C(=O)OC)C(C)(C)C2 (stereo not drawn)	none
CC1CCN(c2ccc(C(=O)NCc3cccs3)cn2)CC1	none
O=C(COc1ccc2c(c1)CCC2)N1CCc2ccccc21	none
CCOc1ccc(CCNS(=O)(=O)c2cccc3nsnc23)cc1OCC	none
CCC(=O)c1cn(CC(=O)NCc2cccnc2)c2ccccc12	none
O=C(NCC1COc2ccccc2O1)Nc1ccccc1F (stereo not drawn)	none
CC(C)(C)OC(=O)NCCCCCc1nnc(SCC(=O)Nc2cccc(Cl)c2)o1	none
COc1ccc(-c2nc(C#N)c(NCC3CCCO3)o2)cc1 (stereo not drawn)	none
Cc1noc2nc(-c3cccs3)cc(-c3nnc4n3CCCCC4)c12	none
CCOC(=O)C1CCCN(C(=O)CSc2nccn2C)C1 (stereo not drawn)	none
Cc1ccc2cc(C(c3nnnn3C(C)(C)C)N3CCCC3)c(=O)[nH]c2c1C (stereo not drawn)	none
COCCn1c(C2CCCCC2)nc2sc3ccccc3c(=O)c2c1=O	none
C=CCn1cnc2c(c1=O)c1nc3ccccc3nc1n2-c1ccc(Cl)cc1	none
CN1CCN(C(=O)CSc2nc(-c3cccs3)ccc2C#N)CC1	none
CCCCC(=O)Nc1cccc(-c2nn3c(C)nnc3s2)c1	none
Cc1ccc(S(=O)(=O)n2nc(-c3ccc(Cl)cc3)nc2NCc2ccco2)cc1	none
Cc1cc2ncn(C(=O)c3c(-c4ccccc4Cl)noc3C)c2cc1C	none
CCc1c(C(C)O)oc2ccc3c(C)cc(=O)oc3c12 (stereo not drawn)	none
Cc1cccc2cc(C#N)c(NCCNS(=O)(=O)c3ccc4c(c3)OCCO4)nc12	none
C=CCOC(=O)C1CC=CCC1C(=O)Oc1ccc(F)cc1F (stereo not drawn)	none
CC1CCc2cc(F)cc3c(O)c(C(=O)Nc4cnccn4)c(=O)n1c23 (stereo not drawn)	none
COc1ccc(-n2c(=O)c3c4c(sc3n3c(C)nnc23)CC(C)CC4)cc1 (stereo not drawn)	none
COC(=O)c1ccc(C(=O)OC)c(NC(=O)c2cc3ccccc3o2)c1	none
O=C(Nc1ccn(-c2ccccc2)n1)c1ccc(S(=O)(=O)N2CCCCCC2)cc1	none
Cn1c(=O)c2cn(Cc3ccc(Cl)cc3)cc2n(C)c1=O	none
CCCCc1nc(N2CCOCC2)c(C#N)c2c1COC(C)(C)C2	none
CC1(C)N(O)CC(c2cccs2)=[N+]1[O-]	none
CCOC(=O)CC(=O)CSc1nc(N)c(C#N)c(-c2ccc(F)cc2)c1C#N	none
Cc1ccc(S(=O)(=O)/N=C(\CN2CCCCC2)N2CCOCC2)cc1	none
O=C(CSc1nnc(C2CCCCC2)n1Cc1ccccc1)NCc1ccco1	none
Cc1nc2c(c(=O)n1CC1CCCO1)c1nc3ccccc3nc1n2Cc1ccc2c(c1)OCO2 (stereo not drawn)	none
O=C(CSc1n[nH]c(-c2ccccc2)n1)c1ccc(O)c(O)c1	none
COc1ccc(C(=O)n2ccc(C)n2)cc1Br	none
Cc1cc(C(=O)N2CCN(Cc3ccc4c(c3)OCO4)CC2)cs1	none
C=CCn1c(Cc2cccs2)nnc1SCC(=O)c1cccc(Br)c1	none
Cc1cc(Nc2nc3c(c(=O)n(C)c(=O)n3C)n2C)n(-c2ccccc2)n1	none
CCOc1cccc(NC(=O)C2CC(=O)NC(=Nc3ccccc3)S2)c1 (stereo not drawn)	none
C/C(NCCN1CCOCC1)=C(\C#N)C(N)=O	none
Cc1cc(C)nc(N2CCC(C(=O)Nc3nnc(C)s3)CC2)n1	none
CCN(CC(=O)Nc1ccc2c(c1)OCCO2)c1nc(-c2cccnc2)nc2ccccc12	none
CC1(C)Cc2c(sc3c4nnnn4c4nnnn4c23)CO1	none
CCOC(=O)CC1=CC(C)(CC(=O)OCC)C(C#N)(C#N)C(N)=C1C#N (stereo not drawn)	none
CC(=O)c1cccc(NC(=O)COc2ccc(S(=O)(=O)N3CCCCC3)cc2)c1	none
COc1ccc(-c2cc3nc4n(c(=O)c3s2)CCOC4)cc1	none
Cn1c(=O)[nH]c(=O)c2[nH]c(N(Cc3ccccc3)Cc3ccccc3)nc21	none
N#CCCCCN1c2cccc3cccc(c23)S1(=O)=O	none
O=C(NCCCn1ccnc1)c1cc2c(s1)CCCCC2	none
CCc1nnc2c3cnn(-c4ccc(C)c(C)c4)c3ncn12	none
Cc1ccc(CN(c2ccc(C(=O)N3CCCC3)cc2)S(C)(=O)=O)cc1	none
CCOC(=O)c1[nH]c2ccccc2c1N=CN(CC)CC	none
Cc1ccc(OCC(=O)N2CCC(N3CCCCCC3)CC2)cc1	none
Cc1nccn1-c1cc(C(C)C)c(C#N)c2nc3ccccc3n12	none
COc1ccc(N/C(C)=C2/C(=O)C(=O)N(CCO)C2c2ccc(Br)cc2)cc1 (stereo not drawn)	none
COc1ccc(C2c3c(-c4cc(Cl)c(C)cc4O)n[nH]c3C(=O)N2Cc2cccnc2)cc1OC (stereo not drawn)	none
COc1ccc(S(=O)(=O)c2ccc(OC)c(OC)c2)cc1OC	none
Cn1c(=O)c2c3c(sc2n2c(SCC(=O)c4ccc(Cl)cc4)nnc12)COC(C)(C)C3	none
Cc1c(O)c(CN2CCCC(C)C2)cc2c3c(c(=O)oc12)CCC3 (stereo not drawn)	none
COCCCn1c(SCC(=O)n2c(C)c(C)c3ccccc32)nnc1-c1ccoc1C	none
